Assay results published in the supplement of paper PMC11732987, “Enantioselective OTUD7B fragment discovery through chemoproteomics screening and high-throughput optimisation” (Communications Chemistry, 2025).

Columns and labels:
Experiment in all cases: log2 ratio of Biotin-Ahx-Ub-VS probe labelling (fragment/DMSO); higher = less target engagement (more negative = stronger competition), active = hit call of the paper (q ≤ 0.05, log2 ratio ≤ -1)
Conditions in all cases: compound concentration: 200 uM; treatment time: 3 h
OTUD6B = target: T1, OTUD6B (UniProt Q8N6M0)
T1 sequence (whole entry): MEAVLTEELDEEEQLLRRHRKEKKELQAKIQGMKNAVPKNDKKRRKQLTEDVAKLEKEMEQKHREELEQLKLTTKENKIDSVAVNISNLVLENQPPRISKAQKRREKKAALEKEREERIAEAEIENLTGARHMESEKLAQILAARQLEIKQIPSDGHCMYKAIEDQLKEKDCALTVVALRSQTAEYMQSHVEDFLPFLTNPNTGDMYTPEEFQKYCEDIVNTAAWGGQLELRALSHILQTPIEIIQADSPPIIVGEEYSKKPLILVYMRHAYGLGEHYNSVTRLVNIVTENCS
Outline: (§1)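 HEK293T lysate (495 µg per sample, in Tris/CHAPS/IGEPAL buffer with protease inhibitors) was treated in triplicate with fragment at 200 µM or with DMSO for 3 h. It was then treated with Biotin-Ahx-Ub-VS (0.5 µM final) for 1 h. Labelled DUBs were NeutrAvidin-enriched, digested with LysC and trypsin, and run by diaPASEF LC-MS/MS. Spectronaut label-free quantities were global-median-normalised. Values are average log2 ratios fragment/DMSO by unpaired t-test, using proteins with ≥2 unique peptides.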

OTUD7B = target: T2, OTUD7B (UniProt Q6GQQ9)
T2 sequence (whole entry): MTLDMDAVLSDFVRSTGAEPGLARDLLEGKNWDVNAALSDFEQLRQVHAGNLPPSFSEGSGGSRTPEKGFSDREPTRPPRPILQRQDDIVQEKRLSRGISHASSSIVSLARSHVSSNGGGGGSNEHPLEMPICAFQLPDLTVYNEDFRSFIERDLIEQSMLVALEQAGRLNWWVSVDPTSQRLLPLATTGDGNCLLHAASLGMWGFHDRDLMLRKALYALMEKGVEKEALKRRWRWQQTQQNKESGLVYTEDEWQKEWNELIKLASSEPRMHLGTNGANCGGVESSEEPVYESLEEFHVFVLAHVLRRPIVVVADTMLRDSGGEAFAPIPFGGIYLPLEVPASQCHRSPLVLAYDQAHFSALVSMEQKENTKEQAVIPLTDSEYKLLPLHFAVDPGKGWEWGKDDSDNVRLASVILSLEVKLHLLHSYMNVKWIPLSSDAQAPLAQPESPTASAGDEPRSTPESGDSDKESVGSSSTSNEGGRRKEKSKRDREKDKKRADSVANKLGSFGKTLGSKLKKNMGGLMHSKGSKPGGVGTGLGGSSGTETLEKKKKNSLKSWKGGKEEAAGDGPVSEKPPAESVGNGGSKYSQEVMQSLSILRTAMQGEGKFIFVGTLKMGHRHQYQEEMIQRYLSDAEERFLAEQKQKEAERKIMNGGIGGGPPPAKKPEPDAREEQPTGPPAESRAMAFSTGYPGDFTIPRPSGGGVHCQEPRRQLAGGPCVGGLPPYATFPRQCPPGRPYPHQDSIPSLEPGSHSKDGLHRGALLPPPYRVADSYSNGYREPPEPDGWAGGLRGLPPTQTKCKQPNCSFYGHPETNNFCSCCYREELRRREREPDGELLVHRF
Outline: as §1

PRPF8 = PRPF8 (UniProt Q6P2Q9)
Outline: as §1

PSMD7 = target: T3, PSMD7 (UniProt P51665)
T3 sequence (whole entry): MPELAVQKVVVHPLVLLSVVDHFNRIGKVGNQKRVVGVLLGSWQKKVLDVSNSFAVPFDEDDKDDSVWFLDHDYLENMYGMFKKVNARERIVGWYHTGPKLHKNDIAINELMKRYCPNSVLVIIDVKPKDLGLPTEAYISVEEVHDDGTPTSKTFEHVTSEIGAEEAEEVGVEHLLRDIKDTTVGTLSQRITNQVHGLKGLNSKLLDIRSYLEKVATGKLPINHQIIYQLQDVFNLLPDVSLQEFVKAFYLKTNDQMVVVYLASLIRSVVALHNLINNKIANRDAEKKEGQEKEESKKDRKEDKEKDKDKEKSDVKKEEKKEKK
Outline: as §1

UCHL1 = UCHL1 (UniProt P09936)
UCHL1, sequence (P09936 whole entry, looked up): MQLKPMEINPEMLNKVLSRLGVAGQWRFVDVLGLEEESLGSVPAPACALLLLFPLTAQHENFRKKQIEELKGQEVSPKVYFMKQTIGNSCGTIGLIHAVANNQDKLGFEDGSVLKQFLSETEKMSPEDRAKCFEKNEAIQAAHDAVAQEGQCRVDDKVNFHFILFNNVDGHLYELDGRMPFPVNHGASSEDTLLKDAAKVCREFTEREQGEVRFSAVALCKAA
Outline: as §1

UCHL3 = target: T4, UCHL3 (UniProt P15374)
T4 sequence (whole entry): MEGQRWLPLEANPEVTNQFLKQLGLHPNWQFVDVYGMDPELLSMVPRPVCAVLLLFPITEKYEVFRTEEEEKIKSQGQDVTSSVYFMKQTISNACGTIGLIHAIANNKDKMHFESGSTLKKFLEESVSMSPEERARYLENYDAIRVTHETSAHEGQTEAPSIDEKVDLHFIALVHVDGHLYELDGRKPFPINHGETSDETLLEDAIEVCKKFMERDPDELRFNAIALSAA
Outline: as §1

UCHL5 = target: T5, UCHL5 (UniProt Q9Y5K5)
T5 sequence (whole entry): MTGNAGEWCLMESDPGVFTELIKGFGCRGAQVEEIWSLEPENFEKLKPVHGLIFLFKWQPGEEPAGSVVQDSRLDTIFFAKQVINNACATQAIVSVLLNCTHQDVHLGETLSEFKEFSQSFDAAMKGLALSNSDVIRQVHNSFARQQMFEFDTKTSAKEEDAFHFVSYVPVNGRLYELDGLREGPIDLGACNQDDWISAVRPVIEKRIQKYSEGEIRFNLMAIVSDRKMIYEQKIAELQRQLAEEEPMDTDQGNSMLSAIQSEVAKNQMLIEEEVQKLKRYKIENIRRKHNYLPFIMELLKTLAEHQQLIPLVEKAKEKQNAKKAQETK
Outline: as §1

USP10 = USP10 (UniProt Q14694)
USP10, sequence (Q14694 whole entry): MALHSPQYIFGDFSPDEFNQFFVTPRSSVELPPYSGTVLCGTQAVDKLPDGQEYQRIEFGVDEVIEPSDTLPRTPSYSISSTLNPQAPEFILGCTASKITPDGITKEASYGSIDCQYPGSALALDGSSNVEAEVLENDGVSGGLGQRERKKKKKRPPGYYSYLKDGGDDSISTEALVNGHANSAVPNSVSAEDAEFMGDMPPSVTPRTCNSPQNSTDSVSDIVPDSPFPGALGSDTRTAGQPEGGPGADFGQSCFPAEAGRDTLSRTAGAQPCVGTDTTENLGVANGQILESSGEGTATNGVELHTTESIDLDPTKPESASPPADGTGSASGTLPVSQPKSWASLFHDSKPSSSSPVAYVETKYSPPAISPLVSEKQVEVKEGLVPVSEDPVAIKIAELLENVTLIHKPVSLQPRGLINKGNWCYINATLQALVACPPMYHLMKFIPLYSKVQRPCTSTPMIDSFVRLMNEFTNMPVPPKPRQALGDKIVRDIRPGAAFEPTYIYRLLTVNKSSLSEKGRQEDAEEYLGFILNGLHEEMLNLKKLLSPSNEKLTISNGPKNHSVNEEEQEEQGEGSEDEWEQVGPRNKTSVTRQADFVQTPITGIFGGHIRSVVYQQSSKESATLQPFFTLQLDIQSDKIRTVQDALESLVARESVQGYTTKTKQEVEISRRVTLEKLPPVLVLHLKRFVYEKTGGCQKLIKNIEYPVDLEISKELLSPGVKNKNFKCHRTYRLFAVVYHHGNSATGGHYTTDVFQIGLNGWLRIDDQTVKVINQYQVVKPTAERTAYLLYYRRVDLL
Outline: as §1

USP15 = target: T6, USP15 (UniProt Q9Y4E8)
T6 sequence (whole entry): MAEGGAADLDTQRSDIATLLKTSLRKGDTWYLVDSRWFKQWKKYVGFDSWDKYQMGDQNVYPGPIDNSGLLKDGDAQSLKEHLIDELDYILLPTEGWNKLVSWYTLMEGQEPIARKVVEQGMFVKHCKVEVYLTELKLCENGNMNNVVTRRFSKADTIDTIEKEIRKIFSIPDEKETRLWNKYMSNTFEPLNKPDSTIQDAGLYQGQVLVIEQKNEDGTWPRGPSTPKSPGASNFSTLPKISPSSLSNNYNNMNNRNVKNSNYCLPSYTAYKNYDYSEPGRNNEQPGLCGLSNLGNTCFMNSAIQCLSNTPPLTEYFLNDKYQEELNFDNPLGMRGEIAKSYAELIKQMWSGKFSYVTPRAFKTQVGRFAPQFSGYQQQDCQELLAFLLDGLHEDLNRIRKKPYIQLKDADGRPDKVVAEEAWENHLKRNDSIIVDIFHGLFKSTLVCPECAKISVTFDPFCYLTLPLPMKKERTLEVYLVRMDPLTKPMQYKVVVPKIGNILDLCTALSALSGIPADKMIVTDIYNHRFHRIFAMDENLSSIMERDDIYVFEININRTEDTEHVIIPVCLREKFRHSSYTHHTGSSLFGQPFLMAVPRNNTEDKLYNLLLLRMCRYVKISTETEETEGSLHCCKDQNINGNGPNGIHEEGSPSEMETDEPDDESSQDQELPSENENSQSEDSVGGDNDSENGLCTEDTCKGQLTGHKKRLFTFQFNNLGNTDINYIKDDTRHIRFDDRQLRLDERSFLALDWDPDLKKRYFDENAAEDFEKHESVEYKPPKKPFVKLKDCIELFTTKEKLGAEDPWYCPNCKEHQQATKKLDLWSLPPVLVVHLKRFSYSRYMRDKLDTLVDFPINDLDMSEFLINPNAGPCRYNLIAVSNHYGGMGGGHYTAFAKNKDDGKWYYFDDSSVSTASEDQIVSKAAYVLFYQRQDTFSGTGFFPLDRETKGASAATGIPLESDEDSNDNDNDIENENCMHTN
Outline: as §1

USP16 = USP16 (UniProt Q9Y5T5)
USP16, sequence (Q9Y5T5 whole entry, looked up): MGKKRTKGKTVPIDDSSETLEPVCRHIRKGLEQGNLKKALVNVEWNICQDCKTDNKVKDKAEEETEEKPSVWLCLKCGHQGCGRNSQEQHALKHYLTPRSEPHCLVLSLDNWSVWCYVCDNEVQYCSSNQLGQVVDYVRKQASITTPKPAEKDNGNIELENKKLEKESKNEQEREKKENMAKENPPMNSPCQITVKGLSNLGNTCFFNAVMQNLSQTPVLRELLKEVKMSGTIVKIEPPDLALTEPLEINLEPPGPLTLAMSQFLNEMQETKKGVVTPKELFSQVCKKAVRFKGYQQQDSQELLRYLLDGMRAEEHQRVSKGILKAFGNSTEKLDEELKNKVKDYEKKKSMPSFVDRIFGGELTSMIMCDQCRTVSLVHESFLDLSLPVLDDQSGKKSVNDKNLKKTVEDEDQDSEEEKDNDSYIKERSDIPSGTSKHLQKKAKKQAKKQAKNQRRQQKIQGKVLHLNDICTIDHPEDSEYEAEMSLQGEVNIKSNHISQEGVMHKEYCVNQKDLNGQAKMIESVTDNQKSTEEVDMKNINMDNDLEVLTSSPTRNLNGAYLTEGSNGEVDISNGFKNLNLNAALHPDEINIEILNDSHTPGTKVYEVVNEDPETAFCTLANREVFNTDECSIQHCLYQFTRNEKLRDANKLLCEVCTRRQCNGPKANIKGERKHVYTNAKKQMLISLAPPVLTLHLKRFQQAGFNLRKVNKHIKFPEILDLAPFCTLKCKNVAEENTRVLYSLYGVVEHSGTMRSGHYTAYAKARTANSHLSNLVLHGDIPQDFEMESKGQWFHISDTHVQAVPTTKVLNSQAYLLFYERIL
Outline: as §1

Measured: log2 ratio of Biotin-Ahx-Ub-VS probe labelling

CC1CCc2onc(CNC(=O)CCl)c2C1 (stereo not given)
active: UCHL1 -1.33
inactive: OTUD6B -0.0903 | OTUD7B -0.588 | PRPF8 -0.225 | PSMD7 -0.0595 | UCHL3 0.123 | UCHL5 -0.175 | USP10 -0.0579 | USP15 -0.0914 | USP16 0.406
